Where “and” joins values, the source holds several entries; their conditions need not be identical. Equal values may be shown once. In all, about 2,000 compounds went through this assay and about 20 (1%) were called active. No rule for the calls is given here. The sample as a whole holds a higher share of actives than the screen did.

For the test, the target named is Cystic fibrosis transmembrane conductance regulator (Homo sapiens) (UniProt P13569). Nature of the test: F508del-CFTR plasma membrane relocalization enhancers – imaging, HeLa, high-content microscopy, immunofluorescence, primary screen (AID 1224864).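 Also: HeLa cells stably expressing F508del-CFTR stained with 3G11 antibody against NBD1.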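 As to plasma membrane CFTR intensity: mean immunofluorescence in a thin cell-margin band taken as plasma membrane.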 Conditions: PM immunofluorescence imaging, 24 h, at 10 µM, stronger effect = higher value, relative to vehicle wells set at 100; total CFTR intensity: measured here: total cellular F508del-CFTR signal.
Chain of Cystic fibrosis transmembrane conductance regulator (Homo sapiens) (P13569 whole entry, looked up, stated change not applied): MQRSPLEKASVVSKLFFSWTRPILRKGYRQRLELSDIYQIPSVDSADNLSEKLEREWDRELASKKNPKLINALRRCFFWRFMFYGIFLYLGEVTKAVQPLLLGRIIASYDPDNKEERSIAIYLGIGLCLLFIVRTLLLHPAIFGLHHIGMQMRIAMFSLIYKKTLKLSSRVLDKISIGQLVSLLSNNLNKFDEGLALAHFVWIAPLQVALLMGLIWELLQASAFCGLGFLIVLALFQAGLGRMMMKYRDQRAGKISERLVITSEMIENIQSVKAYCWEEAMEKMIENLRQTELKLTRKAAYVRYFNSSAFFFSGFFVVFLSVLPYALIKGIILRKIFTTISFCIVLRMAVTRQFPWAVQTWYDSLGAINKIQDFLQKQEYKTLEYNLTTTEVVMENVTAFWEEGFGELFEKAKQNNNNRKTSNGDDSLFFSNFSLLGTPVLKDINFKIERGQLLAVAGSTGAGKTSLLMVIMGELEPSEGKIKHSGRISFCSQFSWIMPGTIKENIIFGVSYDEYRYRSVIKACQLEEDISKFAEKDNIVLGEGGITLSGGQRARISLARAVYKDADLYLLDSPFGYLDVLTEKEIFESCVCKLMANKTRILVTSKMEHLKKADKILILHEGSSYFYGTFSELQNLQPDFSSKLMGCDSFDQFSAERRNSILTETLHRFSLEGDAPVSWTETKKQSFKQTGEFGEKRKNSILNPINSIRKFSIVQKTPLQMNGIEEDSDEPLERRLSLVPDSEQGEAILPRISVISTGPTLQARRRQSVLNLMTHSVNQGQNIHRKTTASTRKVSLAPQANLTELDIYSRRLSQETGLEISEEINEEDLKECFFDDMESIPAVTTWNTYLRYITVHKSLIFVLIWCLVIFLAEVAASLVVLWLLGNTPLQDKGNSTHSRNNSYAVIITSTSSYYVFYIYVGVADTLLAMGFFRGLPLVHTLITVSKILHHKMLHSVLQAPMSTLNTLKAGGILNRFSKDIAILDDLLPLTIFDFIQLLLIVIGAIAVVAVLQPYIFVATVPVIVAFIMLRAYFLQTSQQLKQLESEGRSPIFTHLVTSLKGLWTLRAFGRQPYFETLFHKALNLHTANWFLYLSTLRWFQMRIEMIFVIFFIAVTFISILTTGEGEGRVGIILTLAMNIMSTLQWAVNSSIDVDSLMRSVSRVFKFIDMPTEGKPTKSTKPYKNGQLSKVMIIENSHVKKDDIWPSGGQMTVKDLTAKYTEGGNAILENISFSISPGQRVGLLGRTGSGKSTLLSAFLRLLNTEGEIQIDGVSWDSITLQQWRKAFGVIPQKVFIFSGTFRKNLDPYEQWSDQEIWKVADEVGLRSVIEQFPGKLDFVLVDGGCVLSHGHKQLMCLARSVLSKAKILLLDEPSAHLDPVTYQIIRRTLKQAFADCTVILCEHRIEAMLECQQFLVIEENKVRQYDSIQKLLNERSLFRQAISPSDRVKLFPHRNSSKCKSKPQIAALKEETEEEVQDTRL
In the case of `CC1CCCc2sc3ncn(N)c(=N)c3c21` (stereo not drawn), the plasma membrane CFTR intensity is 71% (inactive) and the total CFTR intensity stood at 71%.
Consider `COc1ccccc1Oc1c(C)oc2c(CN3CCN(CCO)CC3)c(O)ccc2c1=O`, for which the plasma membrane CFTR intensity is 90% (inactive) and the total CFTR intensity came to 89%.
In the same order, the values of `Fc1ccc(NC(=S)Nc2ccccc2Cl)cc1` are 92% (inactive) and 93%.
For the molecule `Cc1cc(-c2nn(-c3ccccc3F)cc2CN2CCCC(O)C2)c(C)s1` (stereo not drawn), the plasma membrane CFTR intensity is 75% (inactive) and the total CFTR intensity was determined as 76%.
In the case of `COc1ccc2c(c1)c(=O)oc1cc3occ(C(C)(C)C)c3cc12`, the plasma membrane CFTR intensity is 92% (inactive) and the total CFTR intensity was found to be 88%.
For `O=C(CCCC(=O)OCC1CCCO1)OCC1CCCO1` (stereo not drawn), the plasma membrane CFTR intensity is 84% (inactive) and the total CFTR intensity worked out at 84%.
`CC1(C)Cc2ccccc2-c2n[nH]c(=S)n21`: the plasma membrane CFTR intensity is 93% (inactive) and the total CFTR intensity is 97%.
For `O=C(COc1ccccc1)N1CCN(c2ccccc2)CC1`, the plasma membrane CFTR intensity was 88% (inactive) and the total CFTR intensity is 85%.
Take `CC(=O)Nc1nnc(S(N)(=O)=O)s1`: the plasma membrane CFTR intensity is 87% (inactive) and the total CFTR intensity was determined as 89%.
For the molecule `CCc1cc(=O)oc2cc(OCC=C(C)C)ccc12`, the plasma membrane CFTR intensity was 95% (inactive) and the total CFTR intensity amounted to 98%.
`O=C(/C=C/c1ccco1)NCc1ccc2c(c1)OCO2`: the plasma membrane CFTR intensity was 79% (inactive) and the total CFTR intensity stood at 77%.
For the molecule `NC12CC3CC(C1)CC(O)(C3)C2`, the plasma membrane CFTR intensity is 89% (inactive) and the total CFTR intensity amounted to 91%.
Turning to `Cc1cccc(-c2ncc(CN3CCN(CC(C)C)C(CCO)C3)cn2)c1` (stereo not drawn), the plasma membrane CFTR intensity was 80% (inactive) and the total CFTR intensity was found to be 81%.
On to `CC(COc1ccccc1)NC(C)C(O)c1ccc(O)cc1` (stereo not drawn), for which the plasma membrane CFTR intensity is 104% (active) and the total CFTR intensity is 121%.
For `O=C(Nc1cccc(-c2nc3ncccc3o2)c1)c1ccccc1`, the plasma membrane CFTR intensity is 68% (inactive) and the total CFTR intensity is 72%.
For the molecule `CC(=O)SC1CC2=CC(=O)CCC2(C)C2CCC3(C)C(CCC34CCC(=O)O4)C12` (stereo not drawn), the plasma membrane CFTR intensity was 177% (active) and the total CFTR intensity turned out to be 233%.
The like results for `CC1(C)O[C@@H]2C[C@H]3[C@@H]4CCC5=CC(=O)C=C[C@]5(C)[C@@]4(F)[C@@H](O)C[C@]3(C)[C@]2(C(=O)CO)O1` were, in that order, 109% (inactive) and 114%.
Turning to `Cc1cccc(CN2CCN(C(c3ccccc3)c3ccc(Cl)cc3)CC2)c1` (stereo not drawn), the plasma membrane CFTR intensity is 92% (inactive) and the total CFTR intensity was 107%.
As to `CCN(CC)CCNc1ccc(CO)c2sc3ccccc3c(=O)c12`, the plasma membrane CFTR intensity was 207% (active) and the total CFTR intensity stood at 238%.
Consider `O=C(CCCCC(=O)NC1CCCC1)NC1CCCC1`, for which the plasma membrane CFTR intensity is 90% (inactive) and the total CFTR intensity is 90%.
As to `C/C(CCc1oc2ccc(Cl)cc2c1-c1ccc(C)o1)=N\O`, the plasma membrane CFTR intensity is 91% (inactive) and the total CFTR intensity was determined as 97%.
Take `O=C1CCCCCN1Cc1ccccc1`: the plasma membrane CFTR intensity was 86% (inactive) and the total CFTR intensity stood at 90%.
As to `Cc1cc(O)c(C(=O)Cc2csc(C)n2)c(O)c1`, the plasma membrane CFTR intensity is 110% (active) and the total CFTR intensity was determined as 127%.
In the case of `CN(C)c1ccc(CNCCC(Cc2ccccc2)c2ccco2)cc1` (stereo not drawn), the plasma membrane CFTR intensity is 50% (inactive) and the total CFTR intensity is 41%.
For `O=C1C=CC(=O)C(C2=C3C(=O)N(CCc4ccccc4)CC(=O)N3CCC2)=C1`, the plasma membrane CFTR intensity was 108% (active) and the total CFTR intensity came to 124%.
In the same order, the values of `Cc1ccc(CN2CCN(CCCc3ccccc3)CC2CCO)cc1` (stereo not drawn) are 82% (inactive) and 85%.
Take `COc1ccc2c(c1OC)C(=O)OC2C1c2c(cc3c(c2OC)OCO3)CCN1C` (stereo not drawn): the plasma membrane CFTR intensity was 138% (active) and the total CFTR intensity worked out at 128%.
Consider `O=C(NCc1ccc2c(c1)OCO2)c1ccc2c(c1)OCCO2`, for which the plasma membrane CFTR intensity is 80% (inactive) and the total CFTR intensity came to 80%.
`COC(=O)c1ccc(NC(=O)c2ccccc2SC)cc1`: the plasma membrane CFTR intensity is 81% (inactive) and the total CFTR intensity was determined as 79%.
Turning to `Cc1ccc2occ(C(=O)c3ccco3)c(=O)c2c1`, the plasma membrane CFTR intensity is 86% (inactive) and the total CFTR intensity was found to be 90%.
Take `COc1ccc(C2c3c(n[nH]c3C)CC(C)(O)C2C(C)=O)cc1OC` (stereo not drawn): the plasma membrane CFTR intensity is 87% (inactive) and the total CFTR intensity came out at 86%.
Turning to `CCOC(=O)C1C(=O)OC2(CCOC(C)(C)C2)C1C(=O)OCC` (stereo not drawn), the plasma membrane CFTR intensity was 90% (inactive) and the total CFTR intensity is 87%.
The like results for `O=C(Oc1ccccc1)Oc1ccc2c(c1)oc(=O)c1ccccc12` were, in that order, 120% (active) and 140%.
`O=C(Oc1ccc2c3c(c(=O)oc2c1)CCCC3)c1ccco1`: the plasma membrane CFTR intensity was 89% (inactive) and the total CFTR intensity amounted to 85%.
Take `CCCCOc1cc(C(=O)NCCN(CC)CC)c2ccccc2n1`: the plasma membrane CFTR intensity is 105% (inactive) and 91% (inactive); the total CFTR intensity was 109% and 93%.
`COc1cc(C(=O)OCCCN(C)C)cc(OC)c1OC`: the plasma membrane CFTR intensity is 89% (inactive) and the total CFTR intensity was determined as 84%.
On to `O=C(CN1C(=O)c2ccccc2S1(=O)=O)Nc1ccccc1`, for which the plasma membrane CFTR intensity was 84% (inactive) and the total CFTR intensity amounted to 82%.
Take `Cc1cc(O)c2/c(=N/N)c(-c3csc(C)n3)coc2c1`: the plasma membrane CFTR intensity is 69% (inactive) and the total CFTR intensity amounted to 71%.
With `CCOC(=O)Cn1c(C)cc(=O)c2ccccc21`, the plasma membrane CFTR intensity is 114% (inactive) and the total CFTR intensity amounted to 113%.
In the same order, the values of `COc1cc(CNCc2ccc(OC)c(OC)c2OC)cc(OC)c1` are 85% (inactive) and 79%.
As for `COc1ccc2c3c([nH]c2c1)C1(NCC3)C(=O)Nc2ccccc21` (stereo not drawn), the plasma membrane CFTR intensity was 85% (inactive) and the total CFTR intensity worked out at 81%.
On to `CC(C)(C)c1csc(N/N=C/c2cccnc2)n1`, for which the plasma membrane CFTR intensity is 93% (inactive) and the total CFTR intensity was 92%.
On to `C/C(=N\N=C1/NC(=O)C(CC(=O)Nc2ccc(Cl)cc2)S1)c1ccco1` (stereo not drawn), for which the plasma membrane CFTR intensity was 81% (inactive) and the total CFTR intensity was 80%.
As to `CC1=C/C(=N\N=C2/NC(=O)C(CC(=O)Nc3ccccc3F)S2)CC(C)(C)C1` (stereo not drawn), the plasma membrane CFTR intensity was 65% (inactive) and the total CFTR intensity came to 65%.

Source of the values: PubChem BioAssay AID1224864 (Chung Lab, Department of Pediatrics, Emory University, 2016).
